The source of these data is PubChem BioAssay (NCATS).

Values without a mark were called inactive. Activity calls are given as the source filed them. Calls come from the whole dose curve; as a rule, active = well fitted curve in the direction sought with a large enough effect; inconclusive = small, poorly fitted or top-dose-only effect, or effect the other way, or another doubt; inactive = no such curve, though single readings can be large or run the other way.

This assay can be described thus: qHTS of Nrf2 Activators: LOPAC Validation (AID 624149). Note: 0% is about no effect. As to conditions: Nrf2/ARE reporter cell assay; series mostly up to 46.1 µM; activation: at the top concentration. In a few lines: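 Cells (AREc32_Fluc) are plated at 1000 per well in OPTI-MEM containing 5% FBS and left overnight. Compounds are pinned in and incubated 24 hr at 37 deg C, and firefly luciferase is detected with Steady-Glo.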
For `CC[C@@]1(O)C(=O)OCc2c1cc1n(c2=O)Cc2cc3ccccc3nc2-1`, the “activation” value is -2.05%.
Take `NC(CP(=O)(O)O)C(=O)O` (stereo unspecified): the “activation” value is -1.2%.
Take `Cn1cnc(CCN)c1`: the “activation” value was -1.28%.
The same measure, in the same setting: for `NC(N)=NOCCC(N)C(=O)O` (stereo unspecified) the value was 0.577%; for `CC(Cc1ccc(O)cc1)NCC(O)c1cc(O)cc(O)c1` (stereo unspecified), 0.545%; for `Cc1c(C(=O)c2cccc3ccccc23)c2cccc3c2n1[C@H](CN1CCOCC1)CO3`, -1.95%.
`CC[C@@H](C(N)=O)N1CCCC1=O`: the “activation” value is 1.09%.
Regarding `NCc1cc(=O)[nH]o1`, the “activation” value is 0.968%.
Take `c1ccc2sc(C3(N4CCCCC4)CCCCC3)cc2c1`: the “activation” value is 1.66%.
Take `CNCCc1ccc(O)c(O)c1`: the “activation” value is -1.38%.
As to `NC(=NCCC[C@H](N)C(=O)O)N[N+](=O)[O-]`, the “activation” value is -1.12%.
Same read-out and setting: the same measure for `O=C(Cc1ccc(Cl)c(Cl)c1)N1CCCCC1CN1CCCC1` (stereo unspecified): -2%.
For `C[C@@H]1O[C@H](C[N+](C)(C)C)C[C@H]1O`, the “activation” value was 1.06%.
As for `NCCc1c[nH]c2ccc(O)cc12`, the “activation” value was -2.09%.
As to `Clc1cnc(Oc2ccc(Oc3ncc(Cl)cc3Cl)cc2)c(Cl)c1`, the “activation” value was -0.877%.
On to `CC(C)Oc1cccnc1N(C)C1CCN(Cc2ccccc2)CC1`, for which the “activation” value was -0.525%.
The same measure, in the same setting: the same measure for `O=C(O)[C@@H]1CCN1`: 0.634%; for `CC1=NN=C(c2ccc(N)cc2)c2cc3c(cc2C1)OCO3`: -0.914%; for `S=C(NC1CCCCC1)N1CCC(c2cnc[nH]2)CC1`: 0.696%.
As to `C/C=C(/C)C(=O)O[C@H]1C(C)=C2[C@H]([C@@H]1OC(=O)CCCCCCC)[C@@](C)(OC(C)=O)C[C@H](OC(=O)CCC)[C@@]1(O)[C@H]2OC(=O)[C@@]1(C)O`, the “activation” value was -3.94%.
For `C[N+]1(C)C2CCC1CC(OC(=O)C(CO)c1ccccc1)C2` (stereo unspecified), the molecule was called inactive.
